Measured values from PubChem BioAssay.
The source made the active and inactive calls.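 The calls were made as follows, unless noted: active = inhibition of the reporter signal at or above 50%; inactive = inhibition below 50%.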

Tests used:
[1] = inhibitors of TNFa-induced NFkB p65 translocation, primary screen, imaging, HUVEC, MLSMR starter and 10KST1 sets (AID 438;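 active = inhibition above 20% together with a positive visual image hit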;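 also: compound added about 3h40 before a 20 min TNFalpha stimulation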;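 as to inhibition: signal is the nuclear over cytoplasmic p65 intensity ratio per well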); conditions: HUVEC TNFa-induced p65 nuclear translocation; cell count: measured here: nuclei count (cytotoxicity indicator), at 2.08 µM; inhibition: at 2 µM, stronger effect = higher value, 0% TNFa-plus-vehicle, 100% no-TNFa wells
[2] = inhibitors of mutant huntingtin aggregation, primary screen, imaging, exon1htt(103Q)mCFP cells, high-content imaging (AID 483;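 active = visual image review flags a hit and inhibition of aggregation exceeds 20%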;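 also: compound exposure lasted 3 days before fixation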;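 as to nuclei count: percent of the per-plate median nuclei count of sample wells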); conditions: exon1htt(103Q)mCFP cell line, aggregate imaging, at 2 µM; inhibition of aggregation: stronger effect = higher value; nuclei count: measured here: cell count, toxicity
[3] = inhibitors of E-selectin induction by TNFa, primary screen, imaging, HUVEC, immunofluorescence, MLSMR starter and 10KST1 sets (AID 487;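 active = visually confirmed hit in the image check and inhibition above 20%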;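 as to inhibition: signal is fraction of cell area covered by stained E-selectin grains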;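 as to nuclei count: 100% = median nuclei count of all wells on the same plate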); conditions: HUVEC TNFalpha-induced E-selectin immunofluorescence imaging, at 2 µM; inhibition: stronger effect = higher value; nuclei count: measured here: cell number, toxicity
[4] = target: Voltage-gated potassium channel subunit beta-2 (Rattus norvegicus) (UniProt P62483); assay: KvBeta enzyme negative modulators, primary screen, biochemical, NADPH fluorescence (AID 622;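 active = fluorescence slope higher than the sample average by over 3 SD, cut at about -0.22 in these data, passing the limit was not always enough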;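 also: slope of raw intensity against log time taken from 70 to 1610 s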); conditions: recombinant KvBeta, 4-cyanobenzaldehyde reduction, at 10 µM, stronger effect = higher value
Voltage-gated potassium channel subunit beta-2 (Rattus norvegicus), sequence (P62483 whole entry, looked up): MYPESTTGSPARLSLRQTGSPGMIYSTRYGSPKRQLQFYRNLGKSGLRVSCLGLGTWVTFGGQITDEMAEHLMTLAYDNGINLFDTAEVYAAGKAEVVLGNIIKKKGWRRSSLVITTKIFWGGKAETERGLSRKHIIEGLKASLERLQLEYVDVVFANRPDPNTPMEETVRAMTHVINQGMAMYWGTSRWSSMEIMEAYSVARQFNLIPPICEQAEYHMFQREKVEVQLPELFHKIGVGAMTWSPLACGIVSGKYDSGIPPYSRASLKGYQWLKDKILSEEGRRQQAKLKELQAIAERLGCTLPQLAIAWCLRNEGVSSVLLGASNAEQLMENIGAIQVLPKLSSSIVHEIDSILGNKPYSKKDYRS

[5] = target: Voltage-gated potassium channel subunit beta-2 (Rattus norvegicus) (UniProt P62483); assay: KvBeta positive modulators, primary screen, biochemical, NADPH fluorescence (AID 623;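 active = NADPH fluorescence slope more negative than the mean of all samples by about 3 SD, 99.7% confidence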;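 also: fluorescence intensity change per second fitted from 20 to 320 s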); conditions: Recombinant KvBeta, NADPH fluorescence decrease slope, 10 min; at 10 µM; stronger effect = lower value
[6] = target: Alpha-2C adrenergic receptor (Homo sapiens) (UniProt P18825); assay: modulators of alpha2C/GIRK thallium flux, primary screen, cell-based, HEK293 alpha2C/GIRK1/2 (AID 624;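 active = fluorescence slope after compound addition differing from the mean of all screened samples at 99.7% confidence, in either direction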;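 also: slope of fluorescence ratio to pre-addition baseline per second over 15 to 24 s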); conditions: thallium flux BTC fluorescence, at 10 µM, actives lie on both sides
Alpha-2C adrenergic receptor (Homo sapiens), sequence (P18825 whole entry, looked up): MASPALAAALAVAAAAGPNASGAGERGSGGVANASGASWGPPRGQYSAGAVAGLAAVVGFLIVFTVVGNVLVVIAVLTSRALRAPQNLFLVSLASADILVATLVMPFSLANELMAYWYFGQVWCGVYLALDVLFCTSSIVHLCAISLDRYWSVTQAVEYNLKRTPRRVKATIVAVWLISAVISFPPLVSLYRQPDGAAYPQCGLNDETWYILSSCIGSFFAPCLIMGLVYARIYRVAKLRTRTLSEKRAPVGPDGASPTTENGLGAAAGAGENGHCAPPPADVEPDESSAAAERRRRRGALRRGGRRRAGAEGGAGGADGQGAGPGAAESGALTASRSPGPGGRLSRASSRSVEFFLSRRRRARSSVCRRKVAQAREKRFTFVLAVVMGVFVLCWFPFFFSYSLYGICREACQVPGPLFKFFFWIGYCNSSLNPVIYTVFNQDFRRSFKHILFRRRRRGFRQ

[7] = inhibitors of Sendai virus-induced IRF3 signaling, primary screen, TLR/RLR signaling modifier project, cell-based, Sendai virus stimulus, luciferase, 10K MLSCN set (AID 602276;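 active = inhibition at or above 50% at 10 µM; inactive = inhibition below 50%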;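 also: firefly luciferase from ISG56 promoter only with Renilla not read in this screen; 0% = Sendai virus plus DMSO and 100% = medium plus DMSO without virus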); conditions: HEK293 RL24 IRF3 luciferase reporter, at 10 µM, stronger effect = higher value
[8] = inhibitors of poly I:C-induced TLR3 signaling, primary screen, cell-based, poly I:C stimulus, luciferase, 10K MLSCN set (AID 602277); conditions: HEK293-TLR3 RL24 IRF3 luciferase reporter, at 10 µM, stronger effect = higher value

| SMILES | cell count [1] | inhibition [1] | inhibition of aggregation [2] | nuclei count [2] [%] | inhibition [3] | nuclei count [3] [%] | fluorescence slope [4] | NADPH fluorescence slope [5] | slope [6] | inhibition [7] | inhibition [8] |
| --- | --- | --- | --- | --- | --- | --- | --- | --- | --- | --- | --- |
| CCOC(=O)CSc1nc2sc(C)c(C)c2c(=O)n1C | 259 | 12.5% (inactive) | 25.6% (inactive) | 76.8 | 8.8% (inactive) | 113 | -0.36 (inactive) | 1.9e-05 (inactive) | 0.00254 (inactive) | 11% (inactive) | 26% (inactive) |
| O=C1CC(c2cccs2)CC2=C1C(c1ccccc1)n1ncnc1N2 (stereo not drawn) | 577 | 3.1% (inactive) | 4.6% (inactive) | 90.7 | -72.5% (inactive) | 98.9 | -0.597 (inactive) | 4.2e-06 (inactive) | 0.00446 (inactive) | 13.5% (inactive) | 25.2% (inactive) |
| CC1=C(C(=O)OC2CCCCCC2)C(c2ccc(C)o2)C2=C(CCCC2=O)N1 (stereo not drawn) | 420 | 3.9% (inactive) | -10% (inactive) | 102 | -22.9% (inactive) | 108 | -0.572 (inactive) | -2e-05 (inactive) | 0.00508 (inactive) | -8.61% (inactive) | -19.9% (inactive) |
| Cc1oc(-c2ccccc2F)nc1CS(=O)(=O)CC(=O)NCc1ccco1 | 753 | -1.1% (inactive) | 4.5% (inactive) | 102 | -29.4% (inactive) | 107 | -0.539 (inactive) | -1.9e-05 (inactive) | 0.00692 (inactive) | 0.0639% (inactive) | 22.5% (inactive) |
| CCOC(=O)c1ccc(Oc2cc(C)nc(SC)n2)cc1 | 484 | 10.1% (inactive) | 13.3% (inactive) | 117 | -192% (inactive) | 134 | -0.47 (inactive) | -9.6e-06 (inactive) | 0.00614 (inactive) | 15.8% (inactive) | 19.9% (inactive) |
| Cc1ccc(CNc2cc(-c3nn4c(C)nnc4s3)ccc2C)s1 | 679 | 8.6% (inactive) | -34.9% (inactive) | 2.1 | -76.3% (inactive) | 102 | -0.444 (inactive) | -1.1e-05 (inactive) | 0.00646 (inactive) | 5.73% (inactive) | 13.7% (inactive) |
| Cc1c(C(=O)Nc2ccncc2)oc2c1C(=O)CC(C)(C)C2 | 254 | 9.6% (inactive) | 18.9% (inactive) | 85.4 | -44.5% (inactive) | 97.2 | -0.408 (inactive) | -2.8e-05 (inactive) | 0.00527 (inactive) | 7.94% (inactive) | -3.33% (inactive) |
| C=CCOc1ccccc1/C=c1\sc2nc(=O)c(C)nn2c1=O | 704 | -11.1% (inactive) | 7.5% (inactive) | 100 | -31.3% (inactive) | 106 | -0.362 (inactive) | 1.8e-05 (inactive) | 0.0042 (inactive) | 15.6% (inactive) | 26.5% (inactive) |
| CN(C)c1ccc(CNCCC2(O)CCOC(C)(C)C2)cc1 (stereo not drawn) | 495 | -1.4% (inactive) | 3.5% (inactive) | 89.5 | -25% (inactive) | 114 | -0.472 (inactive) | -4.7e-06 (inactive) | 0.00622 (inactive) | 0.927% (inactive) | 28.2% (inactive) |
| COc1ccccc1OCC(=O)N1CCN(c2ccccc2OC)CC1 | 471 | 3% (inactive) | 5.3% (inactive) | 108 | 35.1% (inactive) | 107 | -0.6 (inactive) | -1.5e-05 (inactive) | 0.00684 (inactive) | -19.3% (inactive) | -1.87% (inactive) |
| CCS(=O)(=O)N1CCCC(C(=O)NCc2cccc(OC)c2)C1 (stereo not drawn) | 722 | -5.5% (inactive) | -59.8% (inactive) | 105 | -66.4% (inactive) | 116 | -0.617 (inactive) | -1.9e-05 (inactive) | 0.00403 (inactive) | -3.96% (inactive) | 3.19% (inactive) |
| COc1cc(S(=O)(=O)N(C)C)ccc1F | 333 | -4.5% (inactive) | 5.9% (inactive) | 87.4 | -114% (inactive) | 116 | -0.413 (inactive) | -5e-05 (inactive) | 0.00561 (inactive) | 17.1% (inactive) | 9.1% (inactive) |
| CC1(C)NC(=O)N(CC(O)COc2cccc(F)c2)C1=O (stereo not drawn) | 690 | -1.1% (inactive) | 8.4% (inactive) | 72.2 | -65.7% (inactive) | 105 | -0.592 (inactive) | -2.3e-05 (inactive) | 0.00622 (inactive) | -5.23% (inactive) | 19.5% (inactive) |
| O=C(NCCC1=CCCCC1)C1CCN(C(=O)Nc2ccccc2)CC1 | 206 | -6.2% (inactive) | -13.3% (inactive) | 92.3 | 5.2% (inactive) | 84.8 | -0.439 (inactive) | -5.1e-05 (inactive) | 0.00392 (inactive) | 2.99% (inactive) | 21.5% (inactive) |
| Cc1cn2c(-c3ccc(Cl)cc3)nnc2s1 | 752 | -1.6% (inactive) | 17.6% (inactive) | 98 | -81% (inactive) | 109 | -0.563 (inactive) | -4.1e-05 (inactive) | 0.00702 (inactive) | 6.2% (inactive) | 12.3% (inactive) |
| Cn1c(=O)c2c(nc(CN3CCCCC3)n2CCCc2ccccc2)n(C)c1=O | 431 | 10.1% (inactive) | -30.7% (inactive) | 102 | 38.4% (inactive) | 102 | -0.46 (inactive) | -9.8e-06 (inactive) | 0.00664 (inactive) | 15.4% (inactive) | 44.7% (inactive) |
| O=C1CCCC2=C1C(c1ccc(Br)cc1)c1c([nH]c(=S)[nH]c1=O)N2 (stereo not drawn) | 407 | -3.6% (inactive) | 17.6% (inactive) | 103 | -41.1% (inactive) | 109 | -0.378 (inactive) | -5.8e-05 (inactive) | 0.00391 (inactive) | 6.81% (inactive) | 17.9% (inactive) |
| O=C1CC(c2ccccc2)n2nc(NC(=O)c3ccccn3)nc2N1 (stereo not drawn) | 565 | 3.3% (inactive) | -11.8% (inactive) | 108 | 16.2% (inactive) | 106 | -0.605 (inactive) | -3.9e-05 (inactive) | 0.00587 (inactive) | 9.98% (inactive) | 27.1% (inactive) |
| CCn1c(C(C#N)/C(=N\S(=O)(=O)c2cccs2)c2ccccc2)nc2ccccc21 (stereo not drawn) | 694 | 25.4% (active) | -17.3% (inactive) | 94.2 | -188% (inactive) | 119 | -0.493 (inactive) | -3.2e-06 (inactive) | 0.00669 (inactive) | 10.5% (inactive) | 40.9% (inactive) |
| CCCCS(=O)(=O)NC1=NCN(C2CCN(Cc3ccccc3)CC2)CN1 | 378 | -2.1% (inactive) | 17.7% (inactive) | 97.1 | -23.1% (inactive) | 113 | -0.572 (inactive) | -9.6e-05 (inactive) | 0.00667 (inactive) | 4.05% (inactive) | 18.7% (inactive) |
| Oc1ccc(-c2n[nH]c(=S)n2Cc2ccccc2)cc1 | 409 | 9.6% (inactive) | -13.1% (inactive) | 109 | -75.1% (inactive) | 116 | -0.485 (inactive) | 4.7e-05 (inactive) | 0.00348 (inactive) | -8.79% (inactive) | -1.56% (inactive) |
| COc1cc(C(O)c2nc3ccccc3n2C)cc(OC)c1OC (stereo not drawn) | 384 | 25.8% (active) | 21.2% (inactive) | 81.3 | -13.7% (inactive) | 108 | -0.453 (inactive) | -2.3e-05 (inactive) | 0.00191 (inactive) | 2.58% (inactive) | 18.3% (inactive) |
| CN(C#N)c1nc(N2CCOCC2)nc(N2CCOCC2)n1 | 424 | -3.8% (inactive) | -5.5% (inactive) | 104 | -192% (inactive) | 105 | -0.612 (inactive) | 6.7e-06 (inactive) | 0.00573 (inactive) | 16.7% (inactive) | 20% (inactive) |
| O=C(NCCN1CCOCC1)NC1(C(F)(F)F)Oc2ccc(Cl)cc2O1 (stereo not drawn) | 457 | 16.3% (inactive) | 11% (inactive) | 96.4 | -51.7% (inactive) | 118 | -0.467 (inactive) | -5.6e-05 (inactive) | 0.00481 (inactive) | 24.6% (inactive) | 37.9% (inactive) |
| CCCCCOc1ccc(C2NC(=O)NC2=O)cc1 (stereo not drawn) | 804 | -5.5% (inactive) | -5.5% (inactive) | 107 | -50.9% (inactive) | 121 | -0.561 (inactive) | -4.1e-05 (inactive) | 0.00708 (inactive) | -12.1% (inactive) | -2.6% (inactive) |
| COC(=O)c1cc2ccsc2n1Cc1nc(-c2ccc(OC)cc2)oc1C | 622 | -17% (inactive) | -22% (inactive) | 120 | -66.3% (inactive) | 109 | -0.347 (inactive) | -2.6e-05 (inactive) | 0.00726 (inactive) | -25.1% (inactive) | -56.7% (inactive) |
| CCn1c(SCC(=O)Nc2ccc3c(c2)OCO3)nnc1-c1ccccc1O | 468 | -6.3% (inactive) | 2% (inactive) | 113 | -143% (inactive) | 151 | -0.5 (inactive) | -5.6e-05 (inactive) | 0.0056 (inactive) | 11.9% (inactive) | 0.128% (inactive) |
| CCCNS(=O)(=O)c1ccc(OCC(=O)NCc2ccco2)cc1 | 603 | 11.7% (inactive) | -6% (inactive) | 110 | -76.7% (inactive) | 126 | -0.478 (inactive) | 8.5e-05 (inactive) | 0.00584 (inactive) | -6.02% (inactive) | -17.4% (inactive) |
